HT1080-NT tox: kills 2HG-producing HT-1080-NT fibrosarcoma cells | HT-1080-NT fibrosarcoma viability, CellTiter-Glo ATP luminescence, 48 h | AID 686970 | Potency, µM (doses to about 46.1 µM), inactives show at the highest dose activity, negative = less viability, hits mostly cytotoxic | 1.6% of 360,000 active;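 also: NT is the 2HG producing partner of a matched IDH1 knockdown line; 0% = DMSO-treated cells and -100% = media-only wells without cells; nearly all actives have a fitted effect of over 55% in size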
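Toxicity toward the 2HG-producing NT line was scored as %Activity, normalised to DMSO and no-cell wells, from CellTiter-Glo luminescence after 48 hours' treatment.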
TDP1 cell CPT: growth inhibition of DT40 Tdp1-/-;hTDP1 cells with camptothecin (screen for TDP1 inhibitors) | Potency, µM (titrated, usually from 46.2 µM), without a hit: top-dose activity change, negative = growth inhibition, hits mostly inhibitors | chicken DT40 Tdp1-/-;hTDP1 cells + 20 nM CPT, ATP luminescence, 48 h | 12% of 420,000 active | AID 686979; also: % is scaled to controls: 0 for no effect and ±100 for the full control effect; nearly all actives have a fitted effect of over 55% in size
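Cell growth measured by CellTiter-Glo luminescence after a minimum 48 h, 37 C compound exposure with 20 nM CPT in Tdp1-knockout DT40 cells stably expressing hTDP1, seeded 400/well; qHTS titration format.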
HT1080 IDH1KD tx: kills HT-1080 cells with IDH1 knockdown. HT-1080 IDH1 knockdown viability, ATP luminescence, 48 h. Potency, µM (titrated, usually from 46.1 µM), inactives show top-dose activity, negative = toxicity, actives largely listed as cytotoxic. 2% of 360,000 active;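 also: 0% = DMSO wells and -100% = cell-free medium wells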
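Assay cells: HT-1080 with IDH1 knockdown, 750 per well, RPMI/5% FBS. Exposure: 48 h at 37 °C following 2 h pre-incubation. Read: CellTiter-Glo luminescence; fitted concentration-response, curve class assigned.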
HepG2 tox: kills HepG2 cells in TGF-b inhibitor counter-screen; HepG2 CAGA-GFP viability, ATP luminescence, 18 h; Potency, µM (doses to about 46.1 µM), without a hit: at the top dose activity change, negative = cytotoxicity, actives largely listed as cytotoxic; 0.76% of 410,000 active
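HepG2 CAGA-GFP cells (1000/well, DMEM with 1% FBS) received compound, then TGF-beta at 500 pg/mL final, and were incubated 18 hours at 37 degrees C. Viability was read by CellTiter-Glo luminescence. Media-only wells were set as complete cell-killing and DMSO as no toxicity.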
TGFb inhibitor: inhibitors of TGF-b signaling. AID 588855. 1.2% of 410,000 active. Potency, µM (top dose mostly 46.1 µM), without a hit: at the top dose activity, negative = inhibition, actives largely listed as inhibitors. HepG2 CAGA-GFP TGF-b/SMAD3 reporter, GFP fluorescence, 18 h; TGF-beta stimulated, 500 pg/mL final; also: % is scaled to controls: 0 for no effect and ±100 for the full control effect; nearly all actives have a fitted effect of over 65% in size
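Per well, imaged GFP fluorescence of HEPG2 CAGA-GFP cells gives the signal; cells get compound, then TGF-beta (500 pg/mL final), 18 h at 37 degrees C; %Activity versus -TGF-beta and +DMSO controls.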
DT40 TDP1 no CPT: qHTS for Inhibitors of human tyrosyl-DNA phosphodiesterase 1 (TDP1): qHTS in cells in absence of CPT. Potency, µM (doses to about 46.2 µM), inactives show at the top dose activity change, negative = growth inhibition, hits mostly inhibitors. AID 686978, 2013. 15% of 420,000 active. DT40 Tdp1-/- hTDP1 cells, no CPT, ATP luminescence, 48 h; also: % is scaled to controls: 0 for no effect and ±100 for the full control effect; nearly all actives have a fitted effect of over 55% in size
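Compound effects on proliferation are scored in DT40 Tdp1-/-;hTDP1 cells in the absence of CPT. ATP levels (CellTiter-Glo luminescence) are recorded after a ≥48 hr, 37 °C incubation.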
* hit, by the source's call. Sampled rows, rich in hits. Any-hit rate of the full collection: about 17%. Calls follow the shape of the dose curve; as a rule, active = well fitted curve in the direction sought with a large enough effect; inconclusive = small, poorly fitted or top-dose-only effect, or another doubt; inactive = no such curve, though single readings can be large; an effect the other way counts as inactive or inconclusive. Potency is read from the fitted curve at half-maximal effect.

For COc1ccc(-n2c(C)cc(C(=O)CN3C(=O)c4ccccc4C3=O)c2C)cc1 the results were HT1080-NT tox -21.0%, TDP1 cell CPT -10.7%, HT1080 IDH1KD tx -1.6%, HepG2 tox 20.6%, TGFb inhibitor 28.1% and DT40 TDP1 no CPT inconclusive.
O=c1c2[nH]c3ccccc3c2ncn1Cc1cccnc1 was read as HT1080-NT tox 9.0%, TDP1 cell CPT -3.9%, HT1080 IDH1KD tx 9.0%, HepG2 tox 3.7%, TGFb inhibitor -3.9% and DT40 TDP1 no CPT -17.1%.
For Cc1ccnc(NS(=O)(=O)c2ccc(NC(=O)CC(C)c3ccccc3)cc2)n1 (stereo not drawn) the results were HT1080-NT tox 8.1%, TDP1 cell CPT 1.5%, HT1080 IDH1KD tx 5.2%, HepG2 tox -0.7%, TGFb inhibitor inconclusive and DT40 TDP1 no CPT 10.7%.
For COc1cc2c(cc1OC)CN(CC(=O)Nc1cccc([N+](=O)[O-])c1)CC2 the results were HT1080-NT tox -9.2%, TDP1 cell CPT inconclusive, HT1080 IDH1KD tx -10.1%, HepG2 tox -11.2%, TGFb inhibitor -13.5% and DT40 TDP1 no CPT 16.4µM*.
Screening CC1CCCN(S(=O)(=O)c2ccc3[nH]c4c(c3c2)CCCC4)C1 (stereo not drawn) returned HT1080-NT tox inconclusive, TDP1 cell CPT 20.6µM*, HT1080 IDH1KD tx inconclusive, HepG2 tox -25.6%, TGFb inhibitor inconclusive and DT40 TDP1 no CPT inconclusive.
For Cc1nn2c(=O)cc(COC(=O)c3ccc(NC(=O)COc4ccc(C)c(C)c4)cc3)nc2s1 the results were TDP1 cell CPT -29.8%, HepG2 tox 12.2%, TGFb inhibitor 2.1% and DT40 TDP1 no CPT inconclusive.
Screening CN(C)c1ccc(CNc2nc(-c3ccco3)nn2S(C)(=O)=O)cc1 returned TDP1 cell CPT -27.9%, HepG2 tox 1.7%, TGFb inhibitor 2.0% and DT40 TDP1 no CPT inconclusive.
Screening Cc1ccc(CN2CCC(C(=O)Nc3ccc(Oc4cccnc4)cc3)CC2)cc1 returned HT1080-NT tox -7.9%, TDP1 cell CPT 18.4µM*, HT1080 IDH1KD tx -25.6%, HepG2 tox -43.6%, TGFb inhibitor -4.6% and DT40 TDP1 no CPT 16.4µM*.
For Cc1cc2ncn(/N=C/c3ccc([N+](=O)[O-])o3)c2cc1C the results were HT1080-NT tox -6.4%, TDP1 cell CPT 13µM*, HT1080 IDH1KD tx 7.94µM*, HepG2 tox 12.6µM*, TGFb inhibitor 2.51µM* and DT40 TDP1 no CPT 12.6µM*.
Screening COc1ccc(-c2nn3c(C4CCCCC4)nnc3s2)cc1OC returned HT1080-NT tox -3.4%, TDP1 cell CPT 14.6µM*, HT1080 IDH1KD tx -17.1%, HepG2 tox -22.9%, TGFb inhibitor -5.8% and DT40 TDP1 no CPT inconclusive.
`On1onc2c3cc(-c4ccccc4)nc3ccc21` gave HT1080-NT tox -23.7%, TDP1 cell CPT 2.91µM*, HT1080 IDH1KD tx inconclusive, HepG2 tox -18.8%, TGFb inhibitor inconclusive and DT40 TDP1 no CPT 5.17µM*.
CCCCSc1nnc(CSc2nc3nc(C)cc(C)n3n2)o1 was read as HT1080-NT tox -0.3%, TDP1 cell CPT inconclusive, HT1080 IDH1KD tx 1.1%, HepG2 tox -13.7%, TGFb inhibitor -2.1% and DT40 TDP1 no CPT -16.7%.
Cc1ccc(C2/C=C\CC(NC(=O)OCC3c4ccccc4-c4ccccc43)CC(=O)N2Cc2ccccc2)cc1 (stereo not drawn) was read as HT1080-NT tox -9.1%, TDP1 cell CPT inconclusive, HT1080 IDH1KD tx -15.8%, HepG2 tox -23.2%, TGFb inhibitor inconclusive and DT40 TDP1 no CPT 16.4µM*.
For O=C(CNC(=O)C1CCCCC1)NC1=NCCS1 the results were HT1080-NT tox 6.0%, TDP1 cell CPT 25.9µM*, HT1080 IDH1KD tx 13.3%, HepG2 tox -28.4%, TGFb inhibitor -3.2% and DT40 TDP1 no CPT inconclusive.
Cn1cccc1/C=C1/SC(=S)N(CC(=O)O)C1=O was read as HT1080-NT tox -5.5%, TDP1 cell CPT 0.1%, HT1080 IDH1KD tx 2.1%, HepG2 tox -29.0%, TGFb inhibitor -8.3% and DT40 TDP1 no CPT -10.4%.
Cc1cccc(N2CCN(C(=O)c3cn(CC(C)C)c(=O)c4c3c3ccccc3n4C)CC2)c1C was read as TDP1 cell CPT 8.2µM*, HepG2 tox -31.5%, TGFb inhibitor -21.1% and DT40 TDP1 no CPT 5.17µM*.
For O=C(Oc1ccccc1)N1CCC2(CCCN(c3cccc(-c4ccccc4)c3)C2)CC1 the results were TDP1 cell CPT -29.6% and DT40 TDP1 no CPT inconclusive.
For O=C(CSc1nc(=O)n2ccccc2n1)OCc1ccccc1 the results were HT1080-NT tox 1.6%, TDP1 cell CPT 0.9%, HT1080 IDH1KD tx 1.3%, HepG2 tox 8.6%, TGFb inhibitor -1.9% and DT40 TDP1 no CPT 12.8%.
O=C(CCl)NC(Cc1ccccc1)c1ccccc1 (stereo not drawn) was read as HT1080-NT tox inconclusive, TDP1 cell CPT 14.6µM*, HT1080 IDH1KD tx 16.4µM*, HepG2 tox -24.3%, TGFb inhibitor -3.6% and DT40 TDP1 no CPT 23.1µM*.
For Cc1cc2ccccn2c1C(=O)c1ccccc1Br the results were HT1080-NT tox inconclusive, TDP1 cell CPT 16.4µM*, HT1080 IDH1KD tx inconclusive, HepG2 tox -12.8%, TGFb inhibitor inconclusive and DT40 TDP1 no CPT inconclusive.
For CCC1CCCCN1C(=O)CSc1nnc(-c2ccc(OC)c(OC)c2)o1 (stereo not drawn) the results were TDP1 cell CPT inconclusive, HepG2 tox -11.7%, TGFb inhibitor -15.6% and DT40 TDP1 no CPT inconclusive.
For COc1ccc(NC(=O)CN(C)C(=O)c2ccc(N3CCCCC3)c([N+](=O)[O-])c2)cc1 the results were HT1080-NT tox -0.8%, TDP1 cell CPT inconclusive, HT1080 IDH1KD tx -2.3%, HepG2 tox -8.7%, TGFb inhibitor -0.2% and DT40 TDP1 no CPT 14.6µM*.
O=C(N/C(=C\c1cccc(Br)c1)C(=O)N1CCCCC1)c1ccco1 was read as HT1080-NT tox -22.7%, TDP1 cell CPT -25.1%, HT1080 IDH1KD tx -12.4%, HepG2 tox -18.9%, TGFb inhibitor 2.0% and DT40 TDP1 no CPT -21.2%.
Screening CCCC(=O)Nc1ccc2nc(SCc3ccc(C)cc3)sc2c1 returned TDP1 cell CPT -1.8%, HepG2 tox -0.4%, TGFb inhibitor 6.8% and DT40 TDP1 no CPT inconclusive.
Screening Cc1ccc(S(=O)(=O)c2nc(S(C)(=O)=O)sc2N2CCC(C)CC2)cc1 returned HT1080-NT tox -0.6%, TDP1 cell CPT 14.6µM*, HT1080 IDH1KD tx inconclusive, HepG2 tox -7.8%, TGFb inhibitor -8.3% and DT40 TDP1 no CPT 14.6µM*.
`CN(C)N=C1c2cc(S(=O)(=O)N3CCOCC3)ccc2-c2ccc(S(=O)(=O)N3CCOCC3)cc21` gave HT1080-NT tox 11.7%, TDP1 cell CPT inconclusive, HT1080 IDH1KD tx 0.5%, HepG2 tox -1.6%, TGFb inhibitor -7.1% and DT40 TDP1 no CPT 20.6µM*.
